{"source": "PubChem BioAssay (EPA / NIEHS)", "note": "Where “and” joins values, the source holds several entries; their conditions need not be identical. Equal values may be shown once. Where a structure was tested more than once in an assay, its records may differ in their call. Calls of active or inactive are those of the source. The calls were made as follows: active = hit-call score of the fitted dose curve at least 0.9, where 1 is the maximum; inactive = score below 0.9.", "data": [{"molecular_target": "X-box-binding protein 1 (Homo sapiens) (UniProt P17861)", "sequence (P17861 whole entry, looked up)": "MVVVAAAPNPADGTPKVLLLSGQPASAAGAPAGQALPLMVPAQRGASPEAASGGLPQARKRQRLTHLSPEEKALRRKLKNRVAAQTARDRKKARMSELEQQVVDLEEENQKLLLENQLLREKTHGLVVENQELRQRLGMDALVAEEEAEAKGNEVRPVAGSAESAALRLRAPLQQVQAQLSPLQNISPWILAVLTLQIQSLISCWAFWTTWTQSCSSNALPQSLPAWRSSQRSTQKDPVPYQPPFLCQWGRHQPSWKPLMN", "test": "ATG_Xbp1_CIS: Attagene CIS-FACTORIAL HepG2 Assay for human X-box Binding Protein 1 (XBP1) (AID 2282972)", "details": "HepG2 XBP1 cis-element reporter, Attagene multiplex; actives raise or lower the signal", "procedure": "ATG_CIS is a cell-based, multiplexed-readout assay that uses HepG2, a human liver cell line, with measurements taken at 24 hours after chemical dosing in a 24-well plate.ATG_Xbp1_CIS is one of 52 assay component(s) measured or calculated from the ATG_CIS assay. It is designed to make measurements of mRNA induction, a form of inducible reporter, as detected with fluorescence intensity signals by Reverse transcription polymerase chain reaction (RT-PCR) and Capillary electrophoresis technology.Data from the assay component ATG_Xbp1_CIS was analyzed into 1 assay endpoint. This assay endpoint, ATG_Xbp1_CIS, was analyzed with bidirectional fitting relative to DMSO as the negative control and baseline of activity. Using a type of inducible reporter, measures of mRNA for gain or loss-of-signal activity can be used to understand the reporter gene at the transcription factor-level as they relate to the gene XBP1. Furthermore, this assay endpoint can be referred to as a primary readout, because this assay has produced multiple assay endpoints where this one serves a reporter gene function. To generalize the intended target to other relatable targets, this assay endpoint is annotated to the dna binding intended target family, where the subfamily is basic leucine zipper.\nHuman liver HepG2 cells are transiently transfected with multiple reporter transcription units (MRTUs) in 6-well plates using FuGene 6 reagent (Roche; 3 ml FuGene/1 mg DNA). The MRTU constructs are regulated by a cis-regulating element (promoter). […] A major difference between the CIS and TRANS system is that in CIS activities of endogenous TFs are measured, whereas the TRANS assay evaluates changes in activities of exogenous, chimeric NR-Gal4 proteins. […] At the end of 24 hour incubation, total RNA was isolated using TriZol reagent (Invitrogen). The isolated RNA is then reverse-transcribed using oligo(dT) primer and Mo-MLV reverse transcriptase (Invitrogen) with DNAse I (Ambion) treatment for 30 min. The one-tenth of the produced cDNA was amplified by PCR using Taq DNA polymerase (Invitrogen) and two reporter sequence-specific primers. The PCR products were fluorescently labeled by primer extension with 6-arboxyfluorescein (6-FAM) 5'-labeled reporter sequence-specific primer (2 min at 95 C, 20 s at 68 C and 10 min at 72 C) and these products were digested with 5U of HpaI (New England Biolabs) for 2h at 37 C. The fragments were purified using Qiaquick PCR columns (Qiagen), analyzed on an ABI 3130xL genetic analyzer (Applied Biosystems) with peak positions identified by using a set of X-rhodamine (ROX)-labeled MapMarker1000 molecular weight standards (BioVentures). The raw capillary electrophoresis data was processed using Attagraph software (Attagene).", "values": [{"smiles": "Clc1ccc(Cl)c(Cl)c1", "outcome": "inactive"}, {"smiles": "Nc1ccc(Oc2ccc(N)cc2)cc1", "outcome": "inactive"}, {"smiles": "Clc1ccc(C(c2ccc(Cl)cc2)C(Cl)(Cl)Cl)cc1", "outcome": "inactive"}, {"smiles": "CCOc1cccc(C2(N3CCN(c4ccccc4)CC3)CCC(C)CC2)c1", "note": "(stereo not given)", "outcome": "inactive"}, {"smiles": "c1ccc(NNc2ccccc2)cc1", "outcome": "inactive"}, {"smiles": "CCCCCCCCOC(=O)c1ccc(C(=O)OCCCCCCCC)c(C(=O)OCCCCCCCC)c1", "outcome": "inactive"}, {"smiles": "COC(=O)c1ccccc1N", "outcome": "inactive"}, {"smiles": "Nc1ccc(N=Nc2ccccc2)cc1", "AC50": "73.9 µM (active)"}, {"smiles": "c1ccc2c(c1)oc1ccccc12", "outcome": "inactive"}, {"smiles": "CCCCCCCCCCCCCN1CC(C)OC(C)C1", "note": "(stereo not given)", "outcome": "inactive"}, {"smiles": "CCCCCCCCn1sccc1=O", "AC50": "16.5 µM (active)"}, {"smiles": "COC(=O)Nc1nc2ccccc2[nH]1", "outcome": "inactive"}, {"smiles": "ClC1=C(Cl)C2(Cl)C3C(Cl)C=CC3C1(Cl)C2(Cl)Cl", "note": "(stereo not given)", "outcome": "inactive"}, {"smiles": "Nc1ccc(Cl)cc1N", "AC50": "21 µM (active)"}, {"smiles": "CCCCC(CC)COC(=O)c1ccc(C(=O)OCC(CC)CCCC)c(C(=O)OCC(CC)CCCC)c1", "note": "(stereo not given)", "outcome": "inactive"}, {"smiles": "C[C@]12C=CC3=C4CCC(=O)C=C4CC[C@H]3[C@@H]1CC[C@@H]2O", "AC50": "134 µM (active) and 10.7 µM (active)", "outcome": "inactive"}, {"smiles": "CC(C)(O)c1cnn2c(-c3ccc(F)c(-c4c(F)cccc4C#N)c3)cnc2n1", "outcome": "inactive"}, {"smiles": "CC(C)N(Cc1ccccc1)C(=O)C(C)(C)C", "outcome": "inactive"}, {"smiles": "CC(C)(C)OOC(C)(C)CCC(C)(C)OOC(C)(C)C", "outcome": "inactive"}, {"smiles": "CN(C)c1ccc(C(=O)c2ccc(N(C)C)cc2)cc1", "outcome": "inactive"}, {"smiles": "c1ccc(C2CO2)cc1", "note": "(stereo not given)", "outcome": "inactive"}, {"smiles": "CCCSC(=O)N(CCC)CCC", "outcome": "inactive"}, {"smiles": "CN(C)C(=O)Nc1ccc(Cl)cc1", "outcome": "inactive"}, {"smiles": "COP(=S)(OC)SCN1C(=O)c2ccccc2C1=O", "outcome": "inactive"}, {"smiles": "Brc1ccc(Oc2ccccc2)cc1", "outcome": "inactive"}, {"smiles": "CCC12COCN1COC2", "outcome": "inactive"}, {"smiles": "ClC1=C(Cl)[C@]2(Cl)[C@H]3[C@H]([C@@H]4C=C[C@H]3C4)[C@@]1(Cl)C2(Cl)Cl", "AC50": "33.4 µM (active)"}, {"smiles": "Oc1ccc2ccc3cccc4ccc1c2c34", "outcome": "inactive"}, {"smiles": "C[N+](C)(C)CC1CO1", "note": "(stereo not given)", "outcome": "inactive"}, {"smiles": "OCCCl", "outcome": "inactive"}, {"smiles": "CCCCCOC(=O)c1ccccc1C(=O)OCCCCC", "outcome": "inactive"}, {"smiles": "COc1cc(C=O)cc2c1[C@H](COC(N)=O)[C@]1(OC(C)=O)ON2C[C@H]2[C@@H]1N2C(C)=O", "AC50": "33.4 µM (active)"}, {"smiles": "c1ccc(N=Nc2ccccc2)cc1", "outcome": "inactive"}, {"smiles": "O=Cc1ccco1", "outcome": "inactive"}, {"smiles": "CC(C)(C)C(O)(CCc1ccc(Cl)cc1)Cn1cncn1", "note": "(stereo not given)", "outcome": "inactive"}, {"smiles": "CCOC(=O)[C@]1(c2ccccc2)Oc2ccccc2[C@@H]1N", "AC50": "41.9 µM (active)"}, {"smiles": "O=C(Oc1ccc(Br)cc1)N1CCN2CCC1CC2", "outcome": "inactive"}, {"smiles": "Cn1cc(-c2ccccc2)c(=O)c(-c2cccc(C(F)(F)F)c2)c1", "outcome": "inactive"}, {"smiles": "Cc1ccc(N=C=O)cc1N=C=O", "outcome": "inactive"}]}]}
